# Values joined by “and” are separate entries in the source; they are usually repeats but may differ in a detail not shown here. Identical values can stand only once. Inconclusive results are not listed. Where a call stands in place of a potency, no number is given. A structure can be active in one record and inactive in another. Active and inactive are the calls of the source. Unless noted, the call rests on the fitted dose curve; in most records, active means well fitted curve in the direction sought with a large enough effect in the repeat runs; inconclusive means weak or mixed curves; inactive means no such curve, though single readings can be large; an effect the other way counts as inactive or inconclusive.
# Columns and labels:
# [1] = qHTS assay to identify small molecule agonists of the estrogen receptor alpha (ER-alpha) signaling pathway in the presence of an antagonist - cell viability counter screen (AID 1259386);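 further: cells exposed to compounds for 22 h at 37 °C before the viability read; nearly all actives have a fitted effect of over 30% in size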; further: potency means the concentration at half of the fitted maximal effect; on activity change, negative = cytotoxicity: series mostly up to about 92 µM
# Procedure, shortened: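 Using estrogen-depleted VM7Luc4E2 cells, the 15-concentration compound series was applied together with 10.0nM ICI-182,780 and incubated 22hr at 37C/5% CO2. Cell viability was then scored by CellTiter-Fluor.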
# [2] = biological target: Progesterone receptor (Homo sapiens) (UniProt P06401); assay: qHTS assay to identify small molecule agonists of the progesterone receptor (PR) signaling pathway (AID 1346784; calls by dose curve; further: nearly all actives have a fitted effect of over 30% in size; further: potency means the concentration at half of the fitted maximal effect)
# Chain of Progesterone receptor (Homo sapiens) (P06401 whole entry, looked up): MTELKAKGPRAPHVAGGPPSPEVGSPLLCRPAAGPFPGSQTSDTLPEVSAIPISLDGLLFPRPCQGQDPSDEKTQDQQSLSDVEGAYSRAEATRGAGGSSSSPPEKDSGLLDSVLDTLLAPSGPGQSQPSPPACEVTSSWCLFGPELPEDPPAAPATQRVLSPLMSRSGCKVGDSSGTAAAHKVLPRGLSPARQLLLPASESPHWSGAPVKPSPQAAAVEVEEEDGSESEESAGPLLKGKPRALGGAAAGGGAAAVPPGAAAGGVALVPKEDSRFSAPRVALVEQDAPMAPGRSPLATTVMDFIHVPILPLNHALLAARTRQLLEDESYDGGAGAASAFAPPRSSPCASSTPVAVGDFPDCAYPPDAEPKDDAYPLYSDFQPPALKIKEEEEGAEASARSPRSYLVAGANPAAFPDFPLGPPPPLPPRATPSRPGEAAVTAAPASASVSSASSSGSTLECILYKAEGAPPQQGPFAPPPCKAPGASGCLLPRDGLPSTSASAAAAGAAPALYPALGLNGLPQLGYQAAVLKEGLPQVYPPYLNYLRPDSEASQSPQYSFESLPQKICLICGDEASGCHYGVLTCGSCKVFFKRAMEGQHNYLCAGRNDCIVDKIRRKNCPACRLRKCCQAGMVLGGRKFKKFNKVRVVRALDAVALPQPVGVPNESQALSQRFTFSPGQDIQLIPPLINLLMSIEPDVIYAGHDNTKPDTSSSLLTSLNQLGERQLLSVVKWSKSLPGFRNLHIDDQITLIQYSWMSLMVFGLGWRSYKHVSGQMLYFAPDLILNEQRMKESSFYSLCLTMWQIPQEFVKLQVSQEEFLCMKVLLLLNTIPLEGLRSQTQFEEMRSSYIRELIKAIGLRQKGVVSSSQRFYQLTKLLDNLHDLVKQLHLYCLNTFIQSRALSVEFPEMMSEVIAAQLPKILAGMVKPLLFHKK
# Procedure, shortened: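 Seed PR-UAS-bla HEK 293T cells (2% charcoal-stripped FBS), incubate 6 hr at 37C; add compounds in DMSO, 16 hr at 37C; add LiveBLAzer B/G substrate, 2 hr RT; read fluorescence intensity.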
# [3] = qHTS assay to identify small molecule antagonists of the progesterone receptor (PR) signaling pathway - cell viability counter screen (AID 1346798); further: nearly all actives have a fitted effect of over 50% in size; further: potency means the concentration at half of the fitted maximal effect; on activity change, negative = cytotoxicity: series mostly up to about 92 µM
# Procedure, shortened: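 Measures cytotoxicity in parallel with the PR antagonist reporter read: HEK293T PR-UAS-bla cells get compound and R5020 for 16 hr, and remaining viable cells are quantified by CellTiter-Glo luminescence.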
# [4] = qHTS assay to identify small molecule antagonists of the TGF-beta/Smad signaling pathway - cell viability counter screen (AID 1346824); further: nearly all actives have a fitted effect of over 50% in size; further: potency means the concentration at half of the fitted maximal effect
# Procedure, shortened: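 SBE-bla HEK 293T cells, incubated overnight, then compound plus 0.25 ng/mL TGF-beta1 (stock added) for 5 hr at 37 C. Viability was read in the same wells by CellTiter-Glo luminescence after 30 min at room temperature.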
# [5] = qHTS assay to identify small molecule agonists of the TGF-beta/Smad signaling pathway - cell viability counter screen (AID 1346829); further: nearly all actives have a fitted effect of over 45% in size; further: potency means the concentration at half of the fitted maximal effect; on activity change, negative = cytotoxicity: top concentration of the series differs between compounds
# Procedure, shortened: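 HEK 293T SBE-bla line, 5 hr compound exposure at 37 C, multiplexed CellTiter-Glo viability read by luminescence.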
# [6] = Human pregnane X receptor (PXR) small molecule agonists, qHTS cell viability counter screen (AID 1346977); further: nearly all actives have a fitted effect of over 50% in size; further: potency means the concentration at half of the fitted maximal effect
# Procedure, shortened: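 After a 5hr pre-incubation, PXR-Luc HepG2 cells received compounds plus positive control in DMSO and were kept 24hr at 37C. Cell viability was quantified by fluorescence from CellTiter-Fluor added for the final hour.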
# [7] = Caspase-3/7 induction in HepG2 cells by small molecules, qHTS assay (AID 1346978); further: nearly all actives have a fitted effect of over 15% in size
# Procedure, shortened: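 Wild-type HepG2 cells, 2,000/well, settled 5 hr at 37 C and 5% CO2, then compound-treated for 17 hr; caspase-3/7 activity read by luminescent Caspase-Glo 3/7 after 30 min at room temperature.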
# [8] = Caspase-3/7 induction in CHO-K1 cells by small molecules, qHTS assay (AID 1346980); further: nearly all actives have a fitted effect of over 15% in size
# Procedure, shortened: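 Wild-type CHO-K1 cells exposed to compounds for 17hr at 37 C, 5% CO2. Caspase-3/7 activity then measured by Caspase-Glo 3/7 luminescence after 30min at room temperature.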
# [9] = Caspase-3/7 induction in HepG2 cells by small molecules, qHTS cell viability counter screen (AID 1346981); further: nearly all actives have a fitted effect of over 30% in size; further: potency means the concentration at half of the fitted maximal effect; on activity change, negative = cytotoxicity: series mostly up to about 92 µM
# Procedure, shortened: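 After a 5-hr attachment period at 37 C and 5% CO2, wild-type HepG2 cells received compounds in DMSO. Sixteen hours later CellTiter-Fluor was dispensed and the fluorescent signal quantified after a further hour.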
# [10] = biological target: Nuclear receptor subfamily 1 group I member 2 (Homo sapiens) (UniProt O75469); assay: Human pregnane X receptor (PXR) small molecule agonists, qHTS assay (AID 1346982); further: nearly all actives have a fitted effect of over 35% in size; further: potency means the concentration at half of the fitted maximal effect
# Chain of Nuclear receptor subfamily 1 group I member 2 (Homo sapiens) (O75469 whole entry, looked up): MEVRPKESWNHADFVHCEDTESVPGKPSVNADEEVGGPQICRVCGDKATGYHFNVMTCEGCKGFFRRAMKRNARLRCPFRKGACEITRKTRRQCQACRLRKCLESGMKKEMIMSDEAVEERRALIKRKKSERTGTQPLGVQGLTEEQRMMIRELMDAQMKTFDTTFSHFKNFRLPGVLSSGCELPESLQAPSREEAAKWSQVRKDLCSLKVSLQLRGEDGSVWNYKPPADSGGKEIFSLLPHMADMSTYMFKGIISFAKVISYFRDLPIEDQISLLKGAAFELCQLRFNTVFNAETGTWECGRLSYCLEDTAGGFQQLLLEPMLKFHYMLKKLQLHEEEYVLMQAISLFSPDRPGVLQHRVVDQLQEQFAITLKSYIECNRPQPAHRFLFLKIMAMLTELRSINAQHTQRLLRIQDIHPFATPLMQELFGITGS
# Procedure, shortened: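 Tox21 qHTS; PXR-Luc HepG2; compounds pinned from DMSO; 24 hr, 37 C; ONE-Glo luciferase detection, 30 min room temperature.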
# [11] = biological target: Nuclear receptor subfamily 1 group I member 2 (Homo sapiens) (UniProt O75469); assay: CYP3A4 induction through human pregnane X receptor (PXR) by small molecules, qHTS assay (AID 1346984); further: nearly all actives have a fitted effect of over 40% in size
# Procedure, shortened: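 Cells (DPX-2; HepG2 with PXR element plus CYP3A4-promoter luciferase) settled 5hr, then were treated 24hr at 37C. A 3hr, 3uM-final Luciferin-IPA step preceded luminescence measurement with One-Glo.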
# [12] = biological target: Nuclear receptor subfamily 1 group I member 2 (Homo sapiens) (UniProt O75469); assay: Human pregnane X receptor (PXR) activation by small molecules, qHTS assay (AID 1346985); further: nearly all actives have a fitted effect of over 40% in size
# Procedure, shortened: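 DPX-2 cells (HepG2 co-transfected with a PXR response element and a CYP3A4-promoter luciferase construct) were seeded at 2,000 per well, rested 5 hr at 37C, then exposed to DMSO-dissolved compounds for 24 hr. Activation was read as luciferase luminescence.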
# [13] = biological target: Cytochrome P450 2D6 (Homo sapiens) (UniProt P10635); assay: Cytochrome P450 Family 2 Subfamily D Member 6 (CYP2D6) small molecule antagonists: luciferase reporter qHTS assay (AID 1671196); further: nearly all actives have a fitted effect of over 50% in size; further: potency means the concentration at half of the fitted maximal effect; on activity change, negative = inhibition: series mostly up to about 120 µM
# Chain of Cytochrome P450 2D6 (Homo sapiens) (P10635 whole entry, looked up): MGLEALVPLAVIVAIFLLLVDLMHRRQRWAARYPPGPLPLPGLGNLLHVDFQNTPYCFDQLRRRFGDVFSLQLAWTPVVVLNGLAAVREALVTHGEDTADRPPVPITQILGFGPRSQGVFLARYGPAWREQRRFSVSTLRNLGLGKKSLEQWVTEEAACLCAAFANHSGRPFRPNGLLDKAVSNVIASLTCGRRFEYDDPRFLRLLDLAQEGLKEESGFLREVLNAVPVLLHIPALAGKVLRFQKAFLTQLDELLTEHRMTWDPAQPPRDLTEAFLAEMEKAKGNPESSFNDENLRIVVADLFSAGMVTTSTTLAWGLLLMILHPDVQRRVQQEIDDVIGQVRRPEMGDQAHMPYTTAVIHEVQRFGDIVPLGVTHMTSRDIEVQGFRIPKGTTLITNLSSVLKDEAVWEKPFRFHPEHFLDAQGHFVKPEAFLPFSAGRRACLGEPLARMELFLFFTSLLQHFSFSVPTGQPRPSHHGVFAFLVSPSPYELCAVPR
# Procedure, shortened: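 Room-temperature luminescent CYP2D6 activity assay: compound preincubated 10 min with enzyme–substrate mix, NADPH-initiated reaction 1 h, detection reagent 20 min before reading.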
# [14] = qHTS assay to identify small molecule agonists of the TGF-beta/Smad signaling pathway (AID 1346859; active means well fitted activation curve with a large enough effect in the signal ratio in the repeat runs, not every such curve was filed as active; the % refers to the signal ratio; further: series mostly up to about 77 µM)
# Procedure, shortened: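 Beta-lactamase reporter activity downstream of Smad binding elements was measured in stably transfected HEK 293T cells; compounds were incubated for 5 hr, substrate for 2 hr at room temperature.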
# [15] = biological target: Thyrotropin-releasing hormone receptor (Homo sapiens) (UniProt P34981); assay: qHTS assay to identify small molecule antagonists of the thyrotropin-releasing hormone receptor (TRHR) signaling pathway (AID 1346877; active means well fitted inhibition curve with a large enough effect in the repeat runs, not every such curve was filed as active; further: series mostly up to about 51 µM)
# Chain of Thyrotropin-releasing hormone receptor (Homo sapiens) (P34981 whole entry, looked up): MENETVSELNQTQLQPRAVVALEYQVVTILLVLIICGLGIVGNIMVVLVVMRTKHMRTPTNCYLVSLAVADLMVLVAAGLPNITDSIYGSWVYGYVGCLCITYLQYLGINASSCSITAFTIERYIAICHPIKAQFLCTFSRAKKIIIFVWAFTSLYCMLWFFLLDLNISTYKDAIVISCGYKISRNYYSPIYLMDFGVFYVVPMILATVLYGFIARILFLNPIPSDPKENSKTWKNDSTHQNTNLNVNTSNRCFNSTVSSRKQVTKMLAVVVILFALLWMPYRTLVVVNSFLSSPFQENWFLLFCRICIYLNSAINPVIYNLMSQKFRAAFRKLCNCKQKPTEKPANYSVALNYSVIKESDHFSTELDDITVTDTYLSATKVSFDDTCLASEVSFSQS
# Procedure, shortened: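 Calcium signal in dye-loaded TRHR/HEK293 cells; compounds added 5 min before TRH (1 nM final); fluorescence monitored 3 min at 1 s steps.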
# [16] = qHTS assay to identify small molecule agonists of the progesterone receptor (PR) signaling pathway - cell viability counter screen (AID 1346799; calls by dose curve; further: nearly all actives have a fitted effect of over 45% in size)
# Procedure, shortened: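 Using the same plates as the PR reporter screen, HEK293T PR-UAS-bla cells received compounds for 16 hr at 37C and were then lysed with CellTiter-Glo; luminescence was read 30 min later at room temperature.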
# [17] = Caspase-3/7 induction in CHO-K1 cells by small molecules, qHTS cell viability counter screen (AID 1346979); further: nearly all actives have a fitted effect of over 35% in size; further: potency means the concentration at half of the fitted maximal effect
# Procedure, shortened: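 Multiplexed with Caspase-Glo 3/7 in CHO-K1 cells, this counter screen added CellTiter-Fluor after 16hr of compound exposure and recorded fluorescence 1hr later.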
# [18] = biological target: Progesterone receptor (Homo sapiens) (UniProt P06401); assay: qHTS assay to identify small molecule antagonists of the progesterone receptor (PR) signaling pathway (AID 1346795; active means well fitted inhibition curve with a large enough effect in the signal ratio in the repeat runs, not every such curve was filed as active; the % refers to the signal ratio)
# Procedure, shortened: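 Screening used a GripTite HEK293T line with PR-responsive UAS-beta-lactamase. Cells were challenged with compound in the presence of 1 nM R5020 final for 16 hr at 37C; B/G FRET substrate, 2 hr room temperature, fluorescence.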
# [19] = biological target: Thyrotropin-releasing hormone receptor (Homo sapiens) (UniProt P34981); assay: qHTS assay to identify small molecule agonists of the thyrotropin-releasing hormone receptor (TRHR) signaling pathway (AID 1346891; calls by dose curve;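 further: HEK293 cells expressing TRHR with calcium dye readout; series mostly up to about 58 µM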)
# Procedure, shortened: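 Overnight-plated (18 h, 37 °C, 5% CO2) TRHR-Hek293 cells; 2 h calcium dye at 37 °C; compound in DMSO; 3-min kinetic fluorescence read.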
# [20] = biological target: Nuclear receptor subfamily 1 group I member 2 (Rattus norvegicus) (UniProt Q9R1A7); assay: Rat pregnane X receptor (rPXR) activation by small molecules, qHTS assay (AID 1346983); conditions: rPXR luciferase reporter cells, One-Glo luminescence, 24 h; stronger effect = higher value; further: nearly all actives have a fitted effect of over 20% in size
# Chain of Nuclear receptor subfamily 1 group I member 2 (Rattus norvegicus) (Q9R1A7 whole entry, looked up): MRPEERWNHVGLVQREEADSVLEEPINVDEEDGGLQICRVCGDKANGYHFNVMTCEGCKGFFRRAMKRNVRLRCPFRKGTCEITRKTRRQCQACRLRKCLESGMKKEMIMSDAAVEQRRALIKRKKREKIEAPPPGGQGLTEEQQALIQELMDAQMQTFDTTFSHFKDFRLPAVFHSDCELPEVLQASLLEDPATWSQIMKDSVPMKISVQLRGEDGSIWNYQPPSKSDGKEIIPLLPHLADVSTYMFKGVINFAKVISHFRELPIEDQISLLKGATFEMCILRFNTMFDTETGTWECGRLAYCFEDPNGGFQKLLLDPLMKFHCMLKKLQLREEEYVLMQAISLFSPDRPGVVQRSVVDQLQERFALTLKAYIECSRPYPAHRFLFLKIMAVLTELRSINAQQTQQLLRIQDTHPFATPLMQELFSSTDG
# Procedure, shortened: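 Cell-based rPXR activation assay: rPXR cells, 2,000 per well, rested 5hr at 37 C, then exposed to compounds in DMSO for 24 hr at 37 C. Luciferase activity read by One-Glo luminescence after 30 min at room temperature.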
compound,measurement,setting,value
CCCCCCCCCCCCCC[N+](C)(C)C,Potency,[1],inactive
same,Potency,[2],inactive
same,Potency,[3],48.5 µM (active) and 33.5 µM (active)
same,Potency,[4],42.2 µM (active) and 54.9 µM (active)
same,Potency,[5],54.9 µM (active) and inactive
same,Potency,[6],52.7 µM (active) and 27.3 µM (active) and 26.6 µM (active)
same,Potency,[7],inactive
same,Potency,[8],inactive
same,Potency,[9],61.1 µM (active)
same,Potency,[10],inactive
same,Potency,[11],inactive
same,Potency,[12],inactive
same,Potency,[13],3.06 µM (active) and 3.17 µM (active) and 3.47 µM (active)
CCC(CC)(CC(=O)Nc1cccc(/C=C/c2nc(C3CCC3)cs2)c1)C(=O)O,Potency,[1],inactive
same,Potency,[2],inactive
same,Potency,[3],inactive
same,Potency,[4],inactive
same,Potency,[14],inactive
same,Potency,[15],inactive
same,Potency,[7],inactive
same,Potency,[8],inactive
same,Potency,[9],inactive
same,Potency,[10],23.7 µM (active)
same,Potency,[11],inactive
same,Potency,[13],inactive
Cc1cc(C)c(/C=C2\C(=O)Nc3ccccc32)[nH]1,Potency,[1],7.5 µM (active)
same,Potency,[2],inactive
same,Potency,[3],inactive
same,Potency,[16],inactive
same,Potency,[4],inactive
same,Potency,[5],inactive
same,Potency,[14],inactive
same,Potency,[15],inactive
same,Potency,[7],inactive
same,Potency,[17],inactive
same,Potency,[10],inactive
same,Potency,[13],inactive
CCC(C)n1ncn(-c2ccc(N3CCN(c4ccc(OC[C@H]5CO[C@](Cn6cncn6)(c6ccc(Cl)cc6Cl)O5)cc4)CC3)cc2)c1=O (stereo partly drawn),Potency,[1],inactive
same,Potency,[2],inactive
same,Potency,[18],inactive
same,Potency,[4],inactive
same,Potency,[5],inactive
same,Potency,[14],inactive
same,Potency,[15],inactive
same,outcome,[19],inactive
same,Potency,[7],inactive
same,Potency,[17],5.96 µM (active)
same,Potency,[8],inactive
same,Potency,[9],inactive
same,Potency,[10],2.98 µM (active)
CC[N+](CC)(CC)CCOc1ccc(/C=C/c2ccccc2)cc1,Potency,[1],inactive
same,Potency,[2],inactive
same,Potency,[3],inactive
same,Potency,[4],inactive
same,Potency,[5],inactive
same,Potency,[14],inactive
same,Potency,[15],inactive
same,outcome,[19],inactive
same,Potency,[7],inactive
same,Potency,[17],inactive
same,Potency,[8],inactive
same,Potency,[9],inactive
same,Potency,[10],inactive
same,Potency,[11],inactive
same,Potency,[12],inactive
same,Potency,[13],15.5 µM (active)
C1CCC(SSC2CCCCC2)CC1,Potency,[1],inactive
same,Potency,[2],inactive
same,Potency,[18],inactive
same,Potency,[4],inactive
same,Potency,[5],inactive
same,Potency,[14],inactive
same,Potency,[6],inactive
same,Potency,[7],inactive
same,Potency,[17],inactive
same,Potency,[8],inactive
same,Potency,[9],inactive
same,Potency,[10],inactive
same,Potency,[13],inactive
O=C(O)c1cc(O)c2ccccc2c1O,Potency,[1],27.3 µM (active)
same,Potency,[2],inactive
same,Potency,[3],inactive
same,Potency,[16],inactive
same,Potency,[4],4.9 µM (active)
same,Potency,[5],3.09 µM (active)
same,Potency,[15],inactive
same,Potency,[6],7.7 µM (active)
same,Potency,[7],inactive
same,Potency,[8],inactive
same,Potency,[9],9.69 µM (active)
same,Potency,[10],1.93 µM (active)
O=C(O)CN(CCN(CC(=O)O)CC(=O)O)CC(=O)O,"activity change, negative = cytotoxicity",[1],0.548% [at 3.27 µM] (inactive)
same,Potency,[2],0.0097 µM (active)
same,"activity change, negative = inhibition",[18],7.88% [at 3.27 µM] (inactive)
same,"viability change, negative = cytotoxic",[4],-0.549% [at 2.72 µM] (inactive)
same,"activity change, negative = cytotoxicity",[5],9.65% [at 2.72 µM] (inactive)
same,activation,[14],-0.839% [at 2.72 µM] (inactive)
same,"activity change, negative = cytotoxicity",[6],0.665% [at 3.27 µM] (inactive)
same,caspase activation,[7],-0.861% [at 3.27 µM] (inactive)
same,"activity change, negative = cytotoxicity",[17],5.31% [at 3.27 µM] (inactive)
same,caspase-3/7 activation,[8],-0.0599% [at 3.27 µM] (inactive)
same,"activity change, negative = cytotoxicity",[9],-2.26% [at 3.27 µM] (inactive)
same,max activation,[20],-0.541% (inactive)

# From PubChem BioAssay (Tox21)
